Data reported in PubChem BioAssay (NCI).
Compounds without any hit were thinned out: in the full panel of roughly 83,000, 20% have a hit.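 Each cell line was grown in a 96-well plate and treated with one concentration of compound for 48 hours. Values below 10 were considered active.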 A number with no mark means an inactive call. Active and inactive are the calls of the source.

Each compound was assayed on NCI-H23 lung (assay: NCI-60 one-dose screen, 48 h (100 = growth as untreated, 0 = no growth, -100 = all killed)). Conditions: 10 µM unless noted.

| Structure (SMILES) | growth |
| --- | --- |
| c1ccc2c(c1)oc1cc3sccc3nc12 | 101% |
| CC1=C(C(=O)OCC2CCN(C(=O)OC(C)(C)C)CC2)[C@H](c2cccc(C#N)c2)C2=C(CC(C)(C)CC2=O)N1 | 65.7% |
| O=C(c1nc2ccccc2[nH]1)C1C(c2ccc([N+](=O)[O-])cc2)C2CC3CCCCC3N2[C@@]12C(=O)Nc1cc(Cl)ccc12 (stereo partly drawn) | 26.2% |
| Nc1ccn(C2O[C@H](CO)[C@@H](O)[C@H]2O)c(=O)n1 (stereo partly drawn) | 71.8% |
| Nc1ccc(-n2c(=O)oc3ccc(Cl)cc3c2=O)c(Cl)c1 | -4.26% (active) |
| CC1=C(C(=O)OCC2CCN(C(=O)OC(C)(C)C)CC2)[C@@H](c2cccc(C#N)c2)C2=C(CC(C)(C)CC2=O)N1 | 53.3% |
| N#Cc1c(N)nc2c(c1N)C(c1ccc(F)cc1)c1ccc(N)cc1O2 (stereo not drawn) | 117% |
| COc1ccc(Cn2c(Br)c3c(c2-c2cc(OC)c(OC)c(OC)c2)CCc2sc(NC(=O)c4ccc(OC)cc4)nc2-3)cc1 | 91.9% |
| O=c1cc(NC2CCN(CCCc3ccccc3)CC2)c2cc(Cl)ccc2o1 | -1.92% (active) |
| Brc1ccc(Oc2ccc(Nc3ncnc4onc(-c5ccccc5)c34)cc2)cc1 | 94.3% |
| NNC(=O)CNC(=O)Nc1n[nH]c(=S)s1 | 100% |
| COc1ccc(Cn2c(Br)c3c(c2-c2cc(OC)c(OC)c(OC)c2)CCc2sc(NC(C)=O)nc2-3)cc1 | 66.1% |
| COc1ccc(/C=C2\NC(=O)NC2=O)cc1O | 98.1% |
